# TDP1 cell CPT: DT40-hTDP1 cell growth loss with CPT. chicken DT40 Tdp1-/-;hTDP1 cells + 20 nM CPT, ATP luminescence, 48 h. Potency, µM (top dose mostly 46.2 µM), for the others: top-dose activity change, negative = growth inhibition, usual class: inhibitors. 420,000 tested, 12% active. AID 686979; further: potency means the concentration at half of the fitted maximal effect; on the % scale 0 is the no-effect control and ±100 the full control effect; nearly all actives have a fitted effect of over 55% in size
#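 Cell growth measured by CellTiter-Glo luminescence after a minimum 48 h, 37 C compound exposure with 20 nM CPT in Tdp1-knockout DT40 cells stably expressing hTDP1, seeded 400/well; qHTS titration format.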
# TDP1 cell noCPT: qHTS for Inhibitors of human tyrosyl-DNA phosphodiesterase 1 (TDP1): qHTS in cells in absence of CPT; DT40 Tdp1-/- hTDP1 cells, no CPT, ATP luminescence, 48 h; Potency, µM (series often up to 46.2 µM), for the others: top-dose activity change, negative = growth inhibition, usual class: inhibitors; 420,000 tested, 15% active; AID 686978, 2013; further: potency means the concentration at half of the fitted maximal effect; on the % scale 0 is the no-effect control and ±100 the full control effect; nearly all actives have a fitted effect of over 55% in size
#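 Cells were dispensed at 400 per well, compounds added by pin tool, plates incubated ≥48 hr at 37 °C, then CellTiter-Glo added for 30 min at room temperature before luminescence reading. Line: DT40 Tdp1-/- complemented with hTDP1; camptothecin omitted.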
# HepG2 tox-1: counter-screen for TGF-b inhibitors: cytotoxicity in HepG2 cells | HepG2 CAGA-GFP viability, ATP luminescence, 18 h | 410,000 tested, 0.76% active | Potency, µM (series often up to 46.1 µM), for inactives: at the top dose activity change, negative = cytotoxicity, usual class: cytotoxic; further: potency means the concentration at half of the fitted maximal effect
#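 HepG2 CAGA-GFP cells (1000/well, DMEM with 1% FBS) received compound, then TGF-beta at 500 pg/mL final, and were incubated 18 hours at 37 degrees C. Viability was read by CellTiter-Glo luminescence. Media-only wells were set as complete cell-killing and DMSO as no toxicity.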
# IL-1B inflam inh: blocks inflammasome-driven IL-1 beta release; THP-1 LPS/ATP IL-1B secretion, AlphaLISA, 16 h; stronger effect = lower value; activity change, % at 57.5 µM; 360,000 tested, 4.7% active; AID 743279; in the data active means activity change below about -50%; inconclusive means mostly about -30% to -49%; further: on the % scale 0 is the no-effect control and ±100 the full control effect
#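 Secreted IL-1B measured by AlphaLISA bead assay after 16 h compound exposure of THP-1 cells; compounds (final up to 57.5 uM) added 1 h before LPS (250 ng/mL) and ATP (1.25 mM) stimulation; lower signal means less secretion.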
# TGFb SMAD3 inh: blocks TGF-b signaling; HepG2 CAGA-GFP TGF-b/SMAD3 reporter, GFP fluorescence, 18 h; TGF-beta stimulated, 500 pg/mL final; Potency, µM (series often up to 46.1 µM), without a hit: at the highest dose activity, negative = inhibition, hits mostly inhibitors; 410,000 tested, 1.2% active; AID 588855; further: potency means the concentration at half of the fitted maximal effect; on the % scale 0 is the no-effect control and ±100 the full control effect; nearly all actives have a fitted effect of over 65% in size
#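 TGF-beta reporter screen: HEPG2 CAGA-GFP, 1% FBS, 500 pg/mL TGF-beta final, 18 h; per-cell GFP summed per well; curves fitted and categorized by class.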
# S-ASM inh: human S-ASM enzyme inhibition; 340,000 tested, 0.006% active; Potency, µM (top dose mostly 57.5 µM), without a hit: at the top dose activity change, negative = inhibition, hits mostly inhibitors; AID 504937; placental ASM, HMU-PC fluorogenic substrate, 60 min; further: potency means the concentration at half of the fitted maximal effect
# Target sequence (P17405 47-631 limits assumed): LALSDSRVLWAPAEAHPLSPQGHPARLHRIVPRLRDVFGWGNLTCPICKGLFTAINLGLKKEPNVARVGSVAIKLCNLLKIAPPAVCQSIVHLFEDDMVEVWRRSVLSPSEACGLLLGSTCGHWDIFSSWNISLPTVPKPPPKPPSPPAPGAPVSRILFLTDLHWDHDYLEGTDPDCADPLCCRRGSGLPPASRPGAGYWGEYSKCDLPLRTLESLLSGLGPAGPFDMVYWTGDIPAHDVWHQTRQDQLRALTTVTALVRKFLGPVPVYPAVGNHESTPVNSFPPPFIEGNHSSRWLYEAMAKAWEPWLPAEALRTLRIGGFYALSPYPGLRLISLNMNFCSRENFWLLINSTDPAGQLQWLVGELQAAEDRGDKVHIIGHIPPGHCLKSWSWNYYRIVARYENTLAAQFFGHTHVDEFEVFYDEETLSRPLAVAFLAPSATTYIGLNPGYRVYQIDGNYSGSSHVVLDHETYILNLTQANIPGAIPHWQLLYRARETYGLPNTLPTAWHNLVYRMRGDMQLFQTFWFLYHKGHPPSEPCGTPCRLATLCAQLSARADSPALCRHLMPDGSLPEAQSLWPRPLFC
#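 Human placenta-derived ASM enzyme was preincubated with compound for 10 minutes at room temperature, then given fluorogenic substrate HMU-PC0 (9 uM final) for 60 minutes at 37 °C; a pH 10 stop preceded fluorescence reading at Ex 386/Em 447 nm.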
# TGFb confirm: confirmation of TGF-b signaling inhibitors in HepG2 reporter cells; shares compounds with TGFb SMAD3 inh; HepG2 CAGA-GFP TGF-b reporter, GFP fluorescence, 18 h; cells stimulated with TGF-beta, 500 pg/mL; Potency, µM (highest dose often 46.1 µM), without a hit: top-dose activity, negative = inhibition, most hits filed as inhibitors; 1,600 tested, 63% active; AID 720534; further: potency means the concentration at half of the fitted maximal effect; on the % scale 0 is the no-effect control and ±100 the full control effect; nearly all actives have a fitted effect of over 65% in size
# HepG2 tox-2: counter-screen for TGF-b inhibitors: cytotoxicity in HepG2 cells. shares compounds with TGFb SMAD3 inh. HepG2 CAGA-GFP viability, ATP luminescence, 18 h; cells stimulated with TGF-beta, 500 pg/mL. Potency, µM (top dose mostly 46.1 µM), for inactives: top-dose activity, negative = cytotoxicity, hits mostly inhibitors. 1,600 tested, 27% active. AID 720535; further: potency means the concentration at half of the fitted maximal effect; on the % scale 0 is the no-effect control and ±100 the full control effect; nearly all actives have a fitted effect of over 70% in size
# TGFb CCL64 inh: TGF-b inhibition, CCL64 orthogonal assay; AID 720536; 1,600 tested, 41% active; Potency, µM (titrated, usually from 46.1 µM), without a hit: at the top dose activity, negative = inhibition, actives largely listed as inhibitors; CCL64 CAGA-GFP reporter, TGF-b stimulated, GFP fluorescence, 18 h; shares compounds with TGFb SMAD3 inh; further: potency means the concentration at half of the fitted maximal effect; nearly all actives have a fitted effect of over 65% in size
# TGFb COP inh: blocks TGF-b signaling in HepG2 COP reporter; AID 720537; shares compounds with TGFb SMAD3 inh; Potency, µM (series often up to 46.1 µM), without a hit: at the top dose activity, negative = inhibition, actives largely listed as inhibitors; 1,600 tested, 3% active; HepG2 COP-GFP TGF-b reporter, GFP fluorescence, 18 h; cells stimulated by added recombinant TGF-beta; further: potency means the concentration at half of the fitted maximal effect; nearly all actives have a fitted effect of over 70% in size
# The depositor's hits bear a star; i = inactive; ? = inconclusive; nt = no result shown. Shown are actives, neighbours in structure and some others; about 19% of the full set was active somewhere. Unless noted, the call rests on the fitted dose curve; in most records, active means well fitted curve in the direction sought with a large enough effect; inconclusive means small, poorly fitted or top-dose-only effect, or another doubt; inactive means no such curve, though single readings can be large; an effect the other way counts as inactive or inconclusive.
SMILES,TDP1 cell CPT,TDP1 cell noCPT,HepG2 tox-1,IL-1B inflam inh,TGFb SMAD3 inh,S-ASM inh,TGFb confirm,HepG2 tox-2,TGFb CCL64 inh,TGFb COP inh
CC(C)S(=O)(=O)N1CCN(c2ccnc3cc(Cl)ccc23)CC1,?,?,12.3%,nt,-0.6%,-0.3%,nt,nt,nt,nt
COc1ccc(C(CCNCc2ccc(F)cc2)c2ccc(F)cc2)cc1 (stereo not drawn),?,?,7.94µM*,-28.4,2.82µM*,-0.9%,?,16.4µM*,?,?
Oc1c(CN2CCCCC2)cc(Br)c2cccnc12,5.17µM*,5.17µM*,-46.2%,106.0,2.82µM*,1.4%,20.6µM*,?,7.31µM*,18.8%
O=C(Nc1ccncc1)c1ccc(NS(=O)(=O)c2ccc3[nH]c(=O)[nH]c3c2)cc1,-2.2%,-1.6%,6.0%,8.6,4.4%,5.1%,nt,nt,nt,nt
O=C(COC(=O)c1c2c(nc3ccccc13)/C(=C\c1cccs1)CCC2)Nc1ccccc1,20.6µM*,9.2µM*,-3.9%,-54.8*,11.2µM*,193.2%,?,?,?,39.4%
CCC(CC)C(=O)Nc1cccc(-c2ccc3nncn3n2)c1,-0.4%,-25.0%,-1.3%,19.0,20.0%,1.5%,nt,nt,nt,nt
Cn1cnc([N+](=O)[O-])c1Sc1nc(N)nc2c1ncn2C1OC(CO)C(O)C1O (stereo not drawn),?,?,-45.6%,-19.0,2µM*,6.4%,2.91µM*,0.92µM*,3.1%,65.0%
COc1ccc(C(NC(C)=O)c2cc(Cl)c3cccnc3c2O)cc1 (stereo not drawn),8.2µM*,8.2µM*,-43.1%,255.6,7.08µM*,-1.3%,?,?,13µM*,20.2%
COc1ccc(C(NC(=O)C(C)C)c2ccc3cccnc3c2O)cc1 (stereo not drawn),0.731µM*,0.461µM*,-38.0%,137.9,4.47µM*,3.2%,-12.6%,?,7.31µM*,35.1%
COc1ccc(C(=O)NCCN(C)C)c2nc3ccccc3cc12,0.184µM*,0.164µM*,8.6%,-99.2*,7.08µM*,-3.6%,10.3µM*,4.61µM*,?,38.5%
COc1ccc(Cl)cc1C(=O)NCCN(C)C,-3.4%,-5.6%,-15.8%,0.0,-5.4%,-1.8%,nt,nt,nt,nt
Cc1ccsc1C(=O)OCC(=O)Nc1ccc(Cl)cn1,5.1%,18.2%,2.9%,-9.7,-9.0%,-0.7%,nt,nt,nt,nt
CCCOC(=O)c1cccc(NC(=O)C(C)(C)C)c1,?,?,-8.3%,0.0,3.3%,-2.2%,nt,nt,nt,nt
CN(c1ccc(F)cc1)S(=O)(=O)c1ccc(Cl)c(C(=O)Nc2ccc3c(c2)CCC3)c1,5.17µM*,3.66µM*,0.8%,-17.5,11.2µM*,-1.7%,?,-11.6%,-19.9%,-7.3%
N#CC(c1cccc(Cl)c1)c1ccc2c(C(F)(F)F)cc(C(F)(F)F)nc2n1 (stereo not drawn),1.46µM*,1.64µM*,-48.7%,-105.3*,1.26µM*,-18.9%,0.366µM*,1.3µM*,1.16µM*,15.5%
CCOC(=O)/C(C#N)=C/c1cccc(C)c1,-11.9%,4.0%,-2.4%,-7.4,-12.5%,4.4%,nt,nt,nt,nt
Cc1nc(Nc2nc(CSc3nc4ccccc4[nH]3)cc(=O)[nH]2)nc2ccccc12,4.11µM*,6.51µM*,-16.2%,-86.9*,17.8µM*,-5.6%,5.17µM*,4.11µM*,6.51µM*,37.7%
O=[N+]([O-])c1cc(-c2nc(-c3ccccc3)no2)ccc1NC1CCCCC1,5.3%,-6.5%,-7.5%,nt,-7.8%,nt,nt,nt,nt,nt
CCOc1ccccc1N(CC(=O)Nc1c(C)n(C)n(-c2ccccc2)c1=O)S(=O)(=O)c1ccccc1,-7.5%,-2.8%,3.1%,-1.0,9.2%,-1.4%,nt,nt,nt,nt
Cn1cnc([N+](=O)[O-])c1Sc1nc(N)nc2c1ncn2C1CC(O)C(CO)O1 (stereo not drawn),?,13µM*,-38.6%,-14.8,3.98µM*,2.3%,4.11µM*,?,18.8%,82.2%
O=C1C(c2cccc(Br)c2)N(CCc2ccccc2)C(=O)CN1C1CCCCC1 (stereo not drawn),-22.3%,-18.3%,-3.6%,nt,-8.8%,nt,nt,nt,nt,nt
Cc1cc(S(=O)(=O)N2CCN(CC(=O)NCCc3cccs3)CC2)ccc1Br,?,?,-7.9%,15.0,11.2µM*,0.3%,?,-10.0%,-9.9%,25.4%
Fc1ccc(-c2csc3ncnc(N4CCc5ccccc5C4)c23)cc1,16.4µM*,?,-29.9%,-1.3,17.8µM*,-12.2%,16.4µM*,?,?,20.1%
COc1ccc(C(=O)Nc2ccc(C)c(S(=O)(=O)N3CCOCC3)c2)cc1S(=O)(=O)N1CCCC1,20.6µM*,?,-6.7%,14.1,11.2µM*,-2.0%,?,2.1%,?,1.9%

# High-throughput results: PubChem BioAssay, National Center for Advancing Translational Sciences (NCATS)
